# KB-3-1 cytotox = KB-3-1 parental cell cytotoxicity. KB-3-1 viability, CellTiter-Glo ATP luminescence, 72 h. Potency, µM (doses to about 46.1 µM), usual class: cytotoxic. actives 1.4% (n = 400,000). AID 1347075; note: % is set by controls: 0 for no effect and ±100 for the full control effect; nearly all actives have a fitted effect of over 60% in size
#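 Multi-concentration cytotoxicity screen in KB-3-1 cells grown in DMEM lacking phenol red with 10% FBS. After 72 h at 37 °C with compound, ATP-dependent luminescence was recorded.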
# HT1080 IDH1KD tx = toxicity to HT-1080 IDH1 knockdown cells (counter line); HT-1080 IDH1 knockdown viability, ATP luminescence, 48 h; Potency, µM (highest dose often 46.1 µM), without a hit: at the top dose activity, negative = toxicity, usual class: cytotoxic; actives 2% (n = 360,000); AID 686971;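 note: 0% = DMSO wells and -100% = cell-free medium wells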
#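 Cytotoxicity counter-line: IDH1KD HT-1080, 48 h, CellTiter-Glo. Curves classed by r2, magnitude and activity.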
# SW480 rerep = inducers of DNA re-replication in SW480 colon cancer cells; SW480 DNA re-replication, Hoechst DNA content imaging, 48 h; Potency, µM (top dose mostly 46.1 µM), inactives show at the highest dose re-replication activation, most hits filed as activators; actives 1.8% (n = 340,000); AID 624297; note: % of control where 0% means no effect; nearly all actives have a fitted effect of over 55% in size
#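 Treated cells incubate 48 hr (37 C, 5% CO2), are stained 40 min with Hoechst, and nuclear fluorescence is enumerated; a rise in nuclei with high DNA signal marks re-replication.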
# KB-V1 cytotox = KB-V1 MDR subline cytotoxicity; Potency, µM (top dose mostly 46.1 µM), hits mostly cytotoxic; actives 3.4% (n = 400,000); KB-V1 MDR cells viability, CellTiter-Glo, 72 h; note: % is set by controls: 0 for no effect and ±100 for the full control effect; nearly all actives have a fitted effect of over 60% in size
#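 KB-V1, DMEM (no phenol red) + 10% FBS; cpd pin-transferred, titration series; 72 h, 37 degrees C; CellTiter-Glo, luminescence. Data normalized, curve-fit.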
# HT1080NT lethal = kills 2HG-producing HT-1080-NT fibrosarcoma cells; HT-1080-NT fibrosarcoma viability, CellTiter-Glo ATP luminescence, 48 h; Potency, µM (highest dose often 46.1 µM), for the others: at the top dose activity, negative = less viability, usual class: cytotoxic; actives 1.6% (n = 360,000); AID 686970;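 note: NT is the 2HG producing partner of a matched IDH1 knockdown line; 0% = DMSO-treated cells and -100% = media-only wells without cells; nearly all actives have a fitted effect of over 55% in size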
#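 Compounds were tested in concentration-response format on HT-1080-NT cells for 48 hours at 37 degrees C. Cell viability came from CellTiter-Glo luminescence; curves were classified by r2, response magnitude and activity.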
# MCF10A rereplic = induces DNA re-replication in MCF 10a normal breast cells; MCF 10A DNA re-replication, Hoechst nuclear intensity, 48 h; actives 2.9% (n = 350,000); Potency, µM (series often up to 46.1 µM), for inactives: top-dose activity, positive = re-replication, most hits filed as activators; note: % of control where 0% means no effect; nearly all actives have a fitted effect of over 50% in size
# * hit, by the source's call; i = inactive; ? = inconclusive; . = no result given; ! = not active in a repeat. In the library only some 8% were active in any assay of this set; here they are far more common. Calls come from the whole dose curve; as a rule, active = well fitted curve in the direction sought with a large enough effect; inconclusive = small, poorly fitted or top-dose-only effect, or another doubt; inactive = no such curve, though single readings can be large; an effect the other way counts as inactive or inconclusive. Potency is the fitted concentration of half-maximal effect.
SMILES,KB-3-1 cytotox,HT1080 IDH1KD tx,SW480 rerep,KB-V1 cytotox,HT1080NT lethal,MCF10A rereplic
CC(C(=O)c1ccc2ccccc2c1)N1CCCCC1 (centres undefined),i,3%,5%,i,12%,25%
N#CC(C#N)=C(N)c1cccnc1,?,19%,-129%,?,29%,-3%
O=c1cccc2n1CC1CC2CN(C(c2ccccc2)c2sc3ncnn3c2O)C1 (centres undefined),i,-1%,-14%,i,0%,0%
CCOC(=O)[C@]12Cc3c(cc(OC)c(OC)c3OC)[C@H]1N(CCC(=O)OC)C(=O)c1ccccc12,8.2µM*,?,.,?,?,.
COc1cccc(NP(=O)(Oc2ccc(Cl)cc2)Oc2ccc(Cl)cc2)c1,?,?,?,13µM*,?,?
COc1cc2c3c(c1OC)Oc1ccc(cc1)C[C@H]1c4c(cc(OC)c(OC)c4Oc4ccc(cc4)C[C@@H]3N(C)CC2)CCN1C,i,-25%,2.6µM*,i,-17%,?
Cc1cc(Cl)ccc1OCCCC(=O)NCc1cccs1,i,-11%,?,26µM*,-5%,?
CN1CCc2cc(O)cc3c2[C@H]1Cc1ccc(O)c(O)c1-3,i,5.8µM*,?,i,8.2µM*,?
CC(C)CCNc1nnnc2c1sc1nc(N3CCOCC3)c3c(c12)CC(C)(C)SC3,i,12%,-3%,?,17%,?
Nc1cccc2c1Cc1cc([N+](=O)[O-])ccc1-2,?,-1%,-3%,?,-12%,8%
C=CCN1CCc2cccc3c2[C@H]1Cc1ccc(O)c(O)c1-3,i,?,?,?,?,12%
COC(=O)C(Cc1ccc(N(CCCl)CCCl)cc1)N=Cc1ccccc1O (centres undefined),?,26µM*,1µM*,i,?,12µM*
CCCC(=O)Nc1cc(C(=O)N2CCC3(CC2)OCCO3)ccc1S(=O)(=O)c1ccc(C)cc1,i,-2%,-3%,10µM*,4%,-3%
CCNC(=O)N1Cc2ccccc2-n2nncc2C1,i,8%,.,i,9%,.
CCOC(=O)C1CCN(/C=C2/C(=O)NC(=O)N(c3cccc(C)c3C)C2=O)CC1,?,2%,4%,i,-1%,1%
CN(C)CCn1cnc2ccccc21,i,9%,2%,i,3%,10%
Cc1cc(OCCCC(=O)NCc2cccs2)ccc1Cl,i,-5%,?,i,10%,3%
O=C(CCl)NN=C(c1ccccc1)c1ccccc1,?,-6%,?,i,12%,15µM*
O=C1NC(=O)N(c2ccccc2)C(=O)/C1=C\C=C\c1ccccc1,?,5.2µM*,3.3µM*,?,?,23µM*
CN(C)CC1CCCCC1OC(=O)Cc1ccc(Cl)c([N+](=O)[O-])c1 (centres undefined),i,11%,?,i,-3%,-31%
O=C1C(I)=CC(=C(c2cc(I)c(O)c(I)c2)c2ccccc2C(=O)O)C=C1I,.,.,-3%,.,.,?
N#Cc1cccc(NC(=O)CSc2nc3c(cc2C#N)N2CCC3CC2)c1,?,.,.,i,.,.
CCCCn1c(=O)c(C(=O)Nc2ccccc2N)c(O)c2ccccc21,i,6%,-15%,?,-1%,-1%
NNCc1cccc(O)c1,i,6%,-1%,i,6%,?
COc1ccc(C=C(C#N)c2ccc(OC)cc2)cc1,18µM*,-11%,?,?,-1%,?
SMILES,KB-3-1 cytotox,HT1080 IDH1KD tx,SW480 rerep,KB-V1 cytotox,HT1080NT lethal,MCF10A rereplic
COc1cccc(NP(=O)(Oc2ccccc2)Oc2ccccc2)c1,5.8µM*,?,16µM*,i,?,3.3µM*
Cc1cc(OCC(=O)NCc2ccc(S(N)(=O)=O)cc2)c2c3c(c(=O)oc2c1)CCC3,i,9%,22%,i,22%,4%
CC(=O)OC1(c2ccccc2)CCN(C)CC1(C)C (centres undefined),i,3%,-5%,i,-10%,-5%
CCC(=NCCc1c[nH]c2ccccc12)c1c(O)n(-c2ccc(C)cc2)c(=O)[nH]c1=O,i,-12%,?,21µM*,3%,?
CC1=NN(C)C(=O)C1Cc1c(F)cccc1Cl (centres undefined),i,0%,-54%,i,-13%,4%
Cc1cc(Oc2ccc(C(F)(F)F)cc2[N+](=O)[O-])c2c3c(c(=O)oc2c1)CCCC3,i,-7%,3%,?,0%,12%
CCOC(=O)Cc1csc(NC(=O)c2c(O)c3ccccc3n(CCC(C)C)c2=O)n1,?,3%,25%,8.2µM*,11%,7%
C[C@@H]1O[C@@H](O[C@@H]2C=C3CC[C@@H]4C(CC[C@]5(C)[C@@H](c6ccc(=O)oc6)CC[C@]45O)[C@@]3(C)CC2)[C@H](O)[C@H](O)[C@H]1O (some centres undefined),?,0.0046µM*,-4%,0.026µM*,0.018µM*,0%
Cn1nc(-c2ccc(OCC(=O)N3CCN(Cc4ccccc4)CC3)cc2)c2ccccc2c1=O,5.8µM*!,-14%,9%,0.65µM*!,-4%,16%
COc1cc2c(c(OC)c1O)-c1ccc(OC)c(=O)cc1C(NC(=O)C(F)(F)F)CC2 (centres undefined),?,?,0.12µM*,?,0.013µM*,?
COc1ccc(C(CC(=O)N2CCC3(CC2)OCCO3)NS(=O)(=O)c2ccc(F)cc2)cc1 (centres undefined),i,16%,-2%,i,12%,-19%

# Source: PubChem BioAssay (National Center for Advancing Translational Sciences (NCATS))
